Measured values published in the supplement of paper PMC11732987, “Enantioselective OTUD7B fragment discovery through chemoproteomics screening and high-throughput optimisation” (Communications Chemistry, 2025).

Legend:
Experiment in all cases: log2 ratio of Biotin-Ahx-Ub-VS probe labelling (fragment/DMSO); higher = less target engagement (more negative = stronger competition), active = hit call of the paper (q ≤ 0.05, log2 ratio ≤ -1)
Conditions in all cases: compound concentration: 200 uM; treatment time: 3 h
USP19 = target: T1, USP19 (UniProt O94966)
T1 sequence (whole entry): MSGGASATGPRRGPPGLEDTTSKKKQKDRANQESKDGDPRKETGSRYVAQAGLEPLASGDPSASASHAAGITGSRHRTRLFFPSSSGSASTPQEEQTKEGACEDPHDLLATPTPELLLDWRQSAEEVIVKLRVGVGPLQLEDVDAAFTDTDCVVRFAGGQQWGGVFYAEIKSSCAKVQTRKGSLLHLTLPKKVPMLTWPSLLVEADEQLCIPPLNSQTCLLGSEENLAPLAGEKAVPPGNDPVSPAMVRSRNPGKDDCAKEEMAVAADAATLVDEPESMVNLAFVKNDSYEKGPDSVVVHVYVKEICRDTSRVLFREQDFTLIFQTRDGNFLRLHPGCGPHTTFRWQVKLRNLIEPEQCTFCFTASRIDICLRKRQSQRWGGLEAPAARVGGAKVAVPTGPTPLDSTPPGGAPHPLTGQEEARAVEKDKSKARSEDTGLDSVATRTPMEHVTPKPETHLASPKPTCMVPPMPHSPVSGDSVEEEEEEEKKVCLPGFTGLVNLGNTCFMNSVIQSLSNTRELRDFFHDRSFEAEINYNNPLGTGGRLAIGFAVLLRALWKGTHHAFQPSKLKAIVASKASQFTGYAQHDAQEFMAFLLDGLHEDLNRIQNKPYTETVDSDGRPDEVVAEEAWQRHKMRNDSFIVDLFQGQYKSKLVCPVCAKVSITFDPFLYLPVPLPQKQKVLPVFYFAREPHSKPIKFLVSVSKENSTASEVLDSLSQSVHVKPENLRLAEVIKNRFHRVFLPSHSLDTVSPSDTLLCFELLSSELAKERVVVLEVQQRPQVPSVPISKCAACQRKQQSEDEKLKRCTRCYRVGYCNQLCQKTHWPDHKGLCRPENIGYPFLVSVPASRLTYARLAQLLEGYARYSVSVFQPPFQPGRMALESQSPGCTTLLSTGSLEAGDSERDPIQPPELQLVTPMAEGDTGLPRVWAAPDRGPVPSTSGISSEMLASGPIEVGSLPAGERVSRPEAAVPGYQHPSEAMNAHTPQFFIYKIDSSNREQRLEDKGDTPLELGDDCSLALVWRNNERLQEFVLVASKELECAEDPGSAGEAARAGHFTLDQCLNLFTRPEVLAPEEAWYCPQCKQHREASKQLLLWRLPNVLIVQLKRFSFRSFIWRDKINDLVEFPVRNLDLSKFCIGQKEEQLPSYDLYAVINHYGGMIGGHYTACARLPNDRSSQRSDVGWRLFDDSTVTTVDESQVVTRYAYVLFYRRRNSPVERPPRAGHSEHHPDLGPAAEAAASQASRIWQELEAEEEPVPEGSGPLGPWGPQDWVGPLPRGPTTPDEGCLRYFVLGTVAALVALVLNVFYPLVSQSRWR
Procedure, shortened: (§1)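 HEK293T lysate, 495 µg per sample in Tris/CHAPS/IGEPAL buffer with protease inhibitors, was treated in triplicate with fragment at 200 µM or vehicle for 3 h and then with Biotin-Ahx-Ub-VS at 0.5 µM final for 1 h. Labelled DUBs were NeutrAvidin-enriched, digested with LysC and trypsin, and run by diaPASEF LC-MS/MS. Spectronaut label-free quantities were global-median-normalised, and values are average log2 fragment/vehicle ratios by unpaired t-test on proteins with ≥2 unique peptides.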

USP22 = target: T2, USP22 (UniProt Q9UPT9)
T2 sequence (whole entry): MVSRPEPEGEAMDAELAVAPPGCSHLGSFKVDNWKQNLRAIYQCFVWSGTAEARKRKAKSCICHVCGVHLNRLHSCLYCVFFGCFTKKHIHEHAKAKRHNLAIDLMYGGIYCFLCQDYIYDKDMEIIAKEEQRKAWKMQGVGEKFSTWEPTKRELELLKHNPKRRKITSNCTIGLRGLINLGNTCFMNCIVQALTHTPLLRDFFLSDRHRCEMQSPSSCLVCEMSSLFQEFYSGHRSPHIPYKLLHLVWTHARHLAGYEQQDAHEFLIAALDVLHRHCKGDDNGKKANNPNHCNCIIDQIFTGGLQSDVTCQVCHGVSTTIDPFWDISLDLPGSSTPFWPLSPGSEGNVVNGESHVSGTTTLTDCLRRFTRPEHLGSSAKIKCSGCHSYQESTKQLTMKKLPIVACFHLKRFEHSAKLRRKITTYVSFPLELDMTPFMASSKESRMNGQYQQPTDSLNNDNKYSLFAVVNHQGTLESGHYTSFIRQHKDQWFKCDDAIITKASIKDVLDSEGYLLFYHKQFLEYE
Procedure, shortened: as §1

USP24 = USP24 (UniProt Q9UPU5)
Sequence of USP24 (Q9UPU5 whole entry): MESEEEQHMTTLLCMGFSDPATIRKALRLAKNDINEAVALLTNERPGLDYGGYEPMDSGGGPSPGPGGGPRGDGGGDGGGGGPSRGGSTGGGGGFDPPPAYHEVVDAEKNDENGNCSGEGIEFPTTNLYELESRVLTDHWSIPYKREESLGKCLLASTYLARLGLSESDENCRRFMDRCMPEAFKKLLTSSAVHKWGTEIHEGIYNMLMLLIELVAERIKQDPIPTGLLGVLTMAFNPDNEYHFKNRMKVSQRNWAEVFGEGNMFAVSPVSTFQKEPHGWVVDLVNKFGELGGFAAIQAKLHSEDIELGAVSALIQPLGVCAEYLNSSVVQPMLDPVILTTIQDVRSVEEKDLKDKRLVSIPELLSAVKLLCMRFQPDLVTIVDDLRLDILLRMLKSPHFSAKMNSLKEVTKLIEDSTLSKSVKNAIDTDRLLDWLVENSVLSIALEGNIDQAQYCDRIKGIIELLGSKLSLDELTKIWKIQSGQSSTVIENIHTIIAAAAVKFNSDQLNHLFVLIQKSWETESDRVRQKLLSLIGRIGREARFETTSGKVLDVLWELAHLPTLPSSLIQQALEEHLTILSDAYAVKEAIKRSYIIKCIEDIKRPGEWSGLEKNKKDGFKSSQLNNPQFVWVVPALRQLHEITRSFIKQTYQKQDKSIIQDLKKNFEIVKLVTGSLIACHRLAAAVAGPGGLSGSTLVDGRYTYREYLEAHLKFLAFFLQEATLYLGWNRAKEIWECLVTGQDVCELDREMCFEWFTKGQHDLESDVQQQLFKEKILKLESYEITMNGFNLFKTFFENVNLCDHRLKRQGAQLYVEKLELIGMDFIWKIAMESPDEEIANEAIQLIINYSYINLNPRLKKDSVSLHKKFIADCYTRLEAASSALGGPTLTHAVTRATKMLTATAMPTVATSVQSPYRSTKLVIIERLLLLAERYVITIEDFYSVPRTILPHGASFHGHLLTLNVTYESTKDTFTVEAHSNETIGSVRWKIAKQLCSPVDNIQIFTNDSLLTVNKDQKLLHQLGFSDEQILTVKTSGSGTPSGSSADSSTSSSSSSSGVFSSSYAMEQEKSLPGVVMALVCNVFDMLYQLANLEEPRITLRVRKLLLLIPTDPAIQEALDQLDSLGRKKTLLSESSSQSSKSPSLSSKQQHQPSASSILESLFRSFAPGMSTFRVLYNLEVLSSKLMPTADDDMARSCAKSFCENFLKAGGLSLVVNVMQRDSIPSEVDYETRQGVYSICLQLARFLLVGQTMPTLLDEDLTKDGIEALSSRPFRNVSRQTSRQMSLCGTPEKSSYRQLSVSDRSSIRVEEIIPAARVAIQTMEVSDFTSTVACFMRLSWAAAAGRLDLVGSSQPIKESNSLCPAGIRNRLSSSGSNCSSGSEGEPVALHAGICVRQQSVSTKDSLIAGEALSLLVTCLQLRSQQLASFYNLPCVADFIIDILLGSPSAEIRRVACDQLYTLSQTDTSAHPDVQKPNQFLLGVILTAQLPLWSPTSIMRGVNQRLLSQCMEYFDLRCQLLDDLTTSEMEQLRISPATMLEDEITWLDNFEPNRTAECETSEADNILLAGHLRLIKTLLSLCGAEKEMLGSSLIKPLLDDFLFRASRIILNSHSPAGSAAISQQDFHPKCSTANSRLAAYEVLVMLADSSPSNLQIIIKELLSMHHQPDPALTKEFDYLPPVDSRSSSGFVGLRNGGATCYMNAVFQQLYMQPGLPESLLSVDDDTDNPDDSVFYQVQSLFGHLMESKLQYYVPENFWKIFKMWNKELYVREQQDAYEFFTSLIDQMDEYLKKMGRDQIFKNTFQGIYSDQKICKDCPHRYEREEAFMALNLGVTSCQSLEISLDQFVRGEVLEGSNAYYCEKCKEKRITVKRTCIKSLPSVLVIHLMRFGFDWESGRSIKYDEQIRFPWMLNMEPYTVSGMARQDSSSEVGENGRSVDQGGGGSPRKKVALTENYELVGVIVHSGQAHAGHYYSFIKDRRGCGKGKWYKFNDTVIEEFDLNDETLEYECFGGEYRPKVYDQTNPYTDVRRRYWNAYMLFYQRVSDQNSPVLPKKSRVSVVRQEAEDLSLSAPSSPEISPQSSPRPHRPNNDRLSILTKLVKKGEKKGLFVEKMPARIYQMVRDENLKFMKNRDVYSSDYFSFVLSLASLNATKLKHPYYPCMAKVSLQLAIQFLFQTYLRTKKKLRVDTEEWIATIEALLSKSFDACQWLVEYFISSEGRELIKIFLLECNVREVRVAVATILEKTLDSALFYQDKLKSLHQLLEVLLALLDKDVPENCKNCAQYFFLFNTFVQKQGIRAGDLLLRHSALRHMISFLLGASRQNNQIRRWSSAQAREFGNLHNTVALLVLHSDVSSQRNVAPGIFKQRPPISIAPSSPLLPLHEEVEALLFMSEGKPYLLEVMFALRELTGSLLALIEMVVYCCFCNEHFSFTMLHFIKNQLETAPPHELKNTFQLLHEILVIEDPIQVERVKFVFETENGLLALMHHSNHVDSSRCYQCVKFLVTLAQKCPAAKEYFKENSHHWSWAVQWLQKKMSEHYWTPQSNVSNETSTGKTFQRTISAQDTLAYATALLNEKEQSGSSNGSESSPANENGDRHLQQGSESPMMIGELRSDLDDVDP
Procedure, shortened: as §1

USP25 = target: T3, USP25 (UniProt Q9UHP3)
T3 sequence (whole entry): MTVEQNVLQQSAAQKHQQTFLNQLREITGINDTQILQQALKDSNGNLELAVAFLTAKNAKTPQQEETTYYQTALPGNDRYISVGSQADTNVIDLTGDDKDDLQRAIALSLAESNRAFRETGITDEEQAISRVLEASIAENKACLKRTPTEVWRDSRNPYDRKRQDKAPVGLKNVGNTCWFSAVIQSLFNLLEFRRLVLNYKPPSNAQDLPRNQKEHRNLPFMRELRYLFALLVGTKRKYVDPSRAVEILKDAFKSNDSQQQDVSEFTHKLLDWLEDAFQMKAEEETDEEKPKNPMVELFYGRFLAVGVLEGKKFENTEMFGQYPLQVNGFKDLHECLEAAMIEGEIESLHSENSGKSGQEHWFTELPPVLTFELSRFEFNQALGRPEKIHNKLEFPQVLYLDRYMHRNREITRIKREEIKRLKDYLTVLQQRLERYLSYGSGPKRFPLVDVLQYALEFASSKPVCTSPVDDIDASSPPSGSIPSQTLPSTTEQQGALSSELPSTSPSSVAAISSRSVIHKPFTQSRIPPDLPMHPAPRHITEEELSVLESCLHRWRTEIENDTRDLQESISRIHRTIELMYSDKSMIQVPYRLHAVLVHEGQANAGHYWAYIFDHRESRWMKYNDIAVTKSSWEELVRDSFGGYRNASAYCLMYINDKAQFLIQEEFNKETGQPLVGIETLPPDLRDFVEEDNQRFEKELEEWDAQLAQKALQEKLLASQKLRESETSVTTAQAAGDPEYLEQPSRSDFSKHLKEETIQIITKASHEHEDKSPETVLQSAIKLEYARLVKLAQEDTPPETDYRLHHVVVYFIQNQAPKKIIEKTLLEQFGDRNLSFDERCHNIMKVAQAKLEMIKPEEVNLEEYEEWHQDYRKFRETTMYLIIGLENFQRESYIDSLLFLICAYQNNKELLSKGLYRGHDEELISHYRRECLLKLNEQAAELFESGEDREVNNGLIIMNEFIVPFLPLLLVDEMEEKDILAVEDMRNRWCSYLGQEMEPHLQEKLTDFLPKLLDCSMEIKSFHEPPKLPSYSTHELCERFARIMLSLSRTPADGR
Procedure, shortened: as §1

USP28 = target: T4, USP28 (UniProt Q96RU2)
T4 sequence (whole entry): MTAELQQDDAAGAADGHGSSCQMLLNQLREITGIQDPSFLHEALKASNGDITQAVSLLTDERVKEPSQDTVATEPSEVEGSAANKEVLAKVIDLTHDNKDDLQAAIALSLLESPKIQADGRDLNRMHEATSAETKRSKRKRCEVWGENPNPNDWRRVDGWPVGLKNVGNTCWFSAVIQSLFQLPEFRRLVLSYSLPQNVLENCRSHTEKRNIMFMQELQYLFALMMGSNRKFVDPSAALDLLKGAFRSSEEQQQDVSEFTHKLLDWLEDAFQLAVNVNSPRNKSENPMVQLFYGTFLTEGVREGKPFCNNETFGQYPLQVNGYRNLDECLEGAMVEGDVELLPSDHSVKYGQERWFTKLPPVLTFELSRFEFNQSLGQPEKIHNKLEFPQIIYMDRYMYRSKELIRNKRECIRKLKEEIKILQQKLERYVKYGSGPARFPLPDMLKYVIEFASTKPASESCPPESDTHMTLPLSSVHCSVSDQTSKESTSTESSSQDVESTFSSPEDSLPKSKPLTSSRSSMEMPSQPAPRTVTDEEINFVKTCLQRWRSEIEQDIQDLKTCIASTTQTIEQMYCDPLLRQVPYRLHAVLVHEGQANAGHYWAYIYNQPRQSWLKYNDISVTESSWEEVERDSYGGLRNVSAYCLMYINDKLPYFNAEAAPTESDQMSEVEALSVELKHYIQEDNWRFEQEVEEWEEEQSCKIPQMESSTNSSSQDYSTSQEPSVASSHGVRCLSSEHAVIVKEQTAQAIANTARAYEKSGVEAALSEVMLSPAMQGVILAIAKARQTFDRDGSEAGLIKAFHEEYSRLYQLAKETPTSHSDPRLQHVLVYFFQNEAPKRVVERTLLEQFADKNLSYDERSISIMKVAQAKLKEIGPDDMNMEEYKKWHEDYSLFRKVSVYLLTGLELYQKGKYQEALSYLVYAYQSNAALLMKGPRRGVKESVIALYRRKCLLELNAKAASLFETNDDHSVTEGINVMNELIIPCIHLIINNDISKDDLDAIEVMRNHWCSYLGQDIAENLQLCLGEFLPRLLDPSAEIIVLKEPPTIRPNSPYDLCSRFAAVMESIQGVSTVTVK
Procedure, shortened: as §1

Measured: log2 ratio of Biotin-Ahx-Ub-VS probe labelling

O=C(CCl)N1CCOCC1C1CC1 (stereo not given)
inactive: USP19 -0.0224 | USP22 0.0159 | USP24 -0.173 | USP25 -0.127 | USP28 -0.304
